The text below walks through data of PubChem BioAssay AID890 (National Center for Advancing Translational Sciences (NCATS), 2007).

Active and inactive are the calls of the source. Calls come from the whole dose curve; as a rule, active = well fitted activation curve with a large enough effect; inactive = flat fitted curve, though single readings scatter.

The assay in a line: Confirmation Concentration-Response Assay for Epigenetic Modulators. The conditions noted are these: murine C127i cells, silenced GFP reporter derepression, imaging. The text has this: NIH Molecular Libraries Screening Centers Network [MLSCN] NIH Chemical Genomics Center [NCGC] MLSCN Grant: 1 X01 MH079860-01 Assay Provider: Elisabeth D. Martinez, University of Texas SW Medical Center NCGC Assay Overview: The Locus Derepression assay detects the derepression of a GFP reporter that is stably integrated in a region of the genome of murine c127i mammary cells that is presumably silenced. GFP transcription in this construct is controlled by a CMV promoter, which normally is strong and constitutively active. However, this line was selected for lack of constitutive expression of the GFP protein. GFP production can be induced by incubating the cells with histone deacetylase or DNA methyltransferase inhibitors. Compounds that cause derepression of the locus to express GFP are identified by enumerating GFP positive cells using a laser-scanning microplate cytometer.
NCGC Assay Protocol Summary: Two hundred and fifty cells in 5 uL per well were dispensed into black, clear-bottom 1536-well plates. Twenty-three nL compound was transferred to the assay plate and cells were incubated 30 hours at 37 C. […]

On to `CN1CSC(=S)N(C)C1`, for which the Potency is 7.95 µM (active).
